# According to article PMC4552634, “A New Set of Chemical Starting Points with Plasmodium falciparum Transmission-Blocking Potential for Antimalarial Drug Discovery” (PLoS ONE, 2015):
# In all, about 13,000 compounds went through this assay and about 3,200 (25%) showed an effect of 50% or more. This is one part of the list.
# System: P. falciparum stage V gametocytes
# Parameters: BacTiter-Glo ATP luminescence viability of purified stage V gametocytes in 384-well plates, per cent inhibition versus DMSO
# Conditions: 48 h, 5 µM; inhibitor
row,SMILES,% Inhibition [%]
1,COc1ccc(CCN2CCC(CN(C)Cc3cnn(-c4ccccc4)c3)CC2)cc1 [TCMDC-124632],-8.037
2,CCCCN1CC[C@@H](CCC(O)c2cc(OCCC)nc3ccc(OC)cc23)[C@@H](CC)C1 (stereo partly shown) [TCMDC-131499],36.19
3,NC(=O)C1CCN(Cc2cccc(-c3ccc(-c4nc5ccc(C(F)(F)F)cc5[nH]4)cc3)c2)CC1 [TCMDC-132691],-22.66
4,CN(C)CCOc1cc(NC(=O)Nc2ccc(-c3ccccc3)cc2)ccc1I [TCMDC-139150],-45.78
5,CCOC(=O)c1ccc(NC(=O)Nc2ccc(-c3cccc(-c4nc5c(C)cccc5[nH]4)c3)cc2)cc1 [TCMDC-133262],-3.129
6,O=C(Nc1ccc(-c2ccccc2)cc1)Nc1cccc(Cn2cnc(N3CCCNCC3)cc2=O)c1 [TCMDC-133363],-19.33
7,CCOC(=O)c1ccc(NC(=O)Nc2cccc(-c3cccc(-c4nc5ccccc5[nH]4)c3)c2)cc1 [TCMDC-133263],2.081
8,Cc1c(Br)cc2[nH]c(-c3ccc(C(=O)NC4CCN(Cc5ccccc5)CC4)cc3)nc2c1C [TCMDC-140026],-88.51
9,CC[C@H](C)CNC(=O)c1ccnc(-c2cccc(CN3CCC(N4CCCC4)CC3)c2)c1 [TCMDC-134244],20.81
10,N#Cc1ccccc1N1CCN(C2CCC(NC(=O)c3n[nH]c4cc(C(F)(F)F)ccc34)CC2)CC1 (stereo not shown) [TCMDC-134100],-13.75
11,COc1cc(SC)ccc1C(=O)N1CC(C)CC(C)C1 (stereo not shown) [TCMDC-123656],27.35
12,CN(C)CCNc1nccc(N2CCc3ncnc(Nc4ccc(OCc5cccc(F)c5)c(Cl)c4)c3C2)n1 [TCMDC-135405],71.57
13,Cc1cccc(C)c1CNc1ccnc2cc(C#N)ccc12 [TCMDC-132170],2.762
14,Cc1cc2c(NC(=O)NC3CCN(CCc4cccc(Cl)c4)CC3)cccc2cn1 [TCMDC-141801],1.957
15,O=C(NCCCCN1CCC(c2ccc([N+](=O)[O-])cc2)CC1)c1ccc(NC(=O)c2ccc(Cl)cc2)cc1 [TCMDC-138350],25.02
16,Cc1nc(C)c(CC(=O)Nc2cccc(-c3cccc(-c4nc5ccc(C(F)(F)F)cc5[nH]4)c3)c2)s1 [TCMDC-136995],4.513
17,Clc1ccc(-c2csc3ncnc(Cl)c23)cc1 [TCMDC-123811],48.01
18,CC(C)CCN(Cc1cncn1Cc1ccccc1F)C(=O)c1cncc(-c2ccccc2)c1 [TCMDC-132470],20.84
19,c1ccc2c3c([nH]c2c1)C(c1ccc2c(c1)CCO2)N(c1ncnc(N2CCN(CCCN4CCOCC4)CC2)n1)CC3 (stereo not shown) [TCMDC-138517],42.57
20,CC(CN1CCN(C)CC1)C(=O)Nc1ccc(-c2cccc(-c3nc4ccc(F)cc4[nH]3)c2)cc1 (stereo not drawn) [TCMDC-137143],97.96

row,SMILES,% Inhibition [%]
1,CC(C)(C)c1ccc(Cn2nc(C(=O)N3CCN(C(=O)C4CCCO4)CC3)c3ccccc32)cc1 (stereo not shown) [TCMDC-134381],-2.653
2,Cc1cccc2nc(-c3cccc(-c4cccc(CNCCc5cccn5C)c4)c3)[nH]c12.O=C(O)C(F)(F)F [TCMDC-132685],-19.68
3,CCCN(CCC)C(=O)c1cc(C(=O)N[C@@H](Cc2ccccc2)[C@H](O)CNC(C)(C)c2cccc(OC)c2)cc(N2CCCCS2(=O)=O)c1 [TCMDC-134674],75.74
4,NS(=O)(=O)c1cccc(Nc2nccc(-c3cnn4ncccc34)n2)c1 [TCMDC-138919],-22.3
5,COc1cccc(NC(=O)[C@H](C(C)C)n2c(=O)[nH]c3ccccc3c2=O)c1 [TCMDC-125133],96.89
6,Cc1cc2nc(-c3ccc(/C=C/C(=O)NC4CCN(Cc5ccccc5)CC4)cc3)[nH]c2cc1C [TCMDC-140434],78.1
7,Cc1cnc(-c2ccc(NC(=O)c3coc4ccc(N5CC(C)N(C)C(C)C5)cc34)cc2)o1 (stereo not shown) [TCMDC-141361],27.19
8,CS(=O)(=O)c1cccc(-c2cnc3[nH]cc(-c4ccc(CCC(=O)O)cc4)c3c2)c1 [TCMDC-136223],14.42
9,COc1cccc(OC)c1CN1CCC(N(C)CCCCCCCCCN2CCC(OC(=O)Nc3ccccc3-c3ccccc3)CC2)CC1 [TCMDC-134690],126.7
10,COc1ccc(Cl)cc1N1CCN(CCCNC(=O)c2ccc(-c3nc4cc(Cl)c(F)cc4[nH]3)s2)CC1 [TCMDC-140102],7.975
11,Cl.Oc1cccc(Nc2nc(NCC3CCCO3)c3ccccc3n2)c1 (stereo not shown) [TCMDC-123641],-25.34
12,Cc1ccc(O)c(-c2cc(C(=O)Nc3ccc(S(=O)(=O)N4CCCCC4)cc3)[nH]n2)c1 [TCMDC-124309],-24.12
13,COc1ccc(CNC2Cc3ccccc3C2)cc1-c1cccc(S(=O)(=O)NCCN2CCCC2)c1 [TCMDC-132269],112.5
14,COc1ccc(CNCCCCCCNCCc2ccc(Cl)cc2)cc1OC [TCMDC-131282],88.88
15,OC1CCN(c2cc(-c3ccccn3)nc(-c3ccccn3)n2)CC1 [TCMDC-123786],41.56
16,O=C(/C=C/c1ccc(Cl)cc1)NCCCCCN1CCCN(C(=O)Nc2cccc(Cl)c2)CC1 [TCMDC-136102],-54.14
17,NCC1CCCN1Cc1ccc(-c2ccc(-c3nc4ccc(C(F)(F)F)cc4[nH]3)cc2)cc1 (stereo not shown) [TCMDC-132995],50.61
18,Oc1cccc(CCNCCCCCCNCCc2ccc(Cl)cc2)c1 [TCMDC-131285],116.7
19,CC(C)(C)c1ccc(CN(C[C@@H](O)CNS(=O)(=O)c2cc(Cl)cc(Cl)c2)C(C)(C)C)cc1 [TCMDC-135386],-63.29
20,O=C(Nc1cccc(F)c1)NC1CCN(c2ccnc3cc(Cl)ccc23)C1 (stereo not drawn) [TCMDC-133655],-21.12
